# A selection: hits, their analogues and other compounds. The true share with any hit is near 1.8%.
# Rtt109 Vps75 = blocks Candida albicans Rtt109/Vps75 acetyltransferase activity; inhibition, % at 34.9 µM; 330,000 compounds, 0.16% hits; purified Rtt109/Vps75, ThioGlo CoA-SH fluorescence, 4 h; Q5AAJ8;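 active means inhibition of at least 50% in every replicate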
# TLR4 MyD88 comp = blocks binding of human TLR4 to MyD88; HeLa CL3-4 TLR4/MyD88 BLA complementation, FRET ratio; 200,000 compounds, 0.18% hits; O00206+Q99836; inhibition, % at 8.4 µM; in the data active means inhibition above about 25%;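 further: 0% = vehicle and 100% = reference inhibitor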
# HTR2A ag = mouse HTR2A agonism via beta-arrestin recruitment | P35363 | CHO-K1 mHTR2A beta-arrestin complementation, luminescence; percent of 30 µM serotonin response | activation, % at 7.6 µM | 360,000 compounds, 0.66% hits;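 active means activation above a run cutoff, the mean activation of all tested compounds plus 3 SD, cut at about 14% in these data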;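 further: 0% = plate median of compound wells and 100% = 30 µM serotonin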
# LANA-H2B inh = blocks KSHV LANA binding to histone H2A/H2B. cell-free LANA-H2A/H2B peptide, fluorescence polarization. inhibition, % (test concentration not listed). AID 2629. 320,000 compounds, 0.6% hits; in the data active means inhibition mostly above about 10%, no sharp cut-off; inactive means mostly below about 6.7%
# TLR9-MyD88 inh = blocks human TLR9 binding to MyD88; CHO BLA complementation TLR9-MyD88, CCF4 FRET ratio; inhibition, % at 4.98 µM; 340,000 compounds, 0.21% hits;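 active means inhibition above the mean over all tested compounds plus 3 SD, cut at about 21% in these data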;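 further: 0% = DMSO only wells and 100% = clavulanate BLA inhibitor control wells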
# Target sequence (Q99836 whole entry, looked up): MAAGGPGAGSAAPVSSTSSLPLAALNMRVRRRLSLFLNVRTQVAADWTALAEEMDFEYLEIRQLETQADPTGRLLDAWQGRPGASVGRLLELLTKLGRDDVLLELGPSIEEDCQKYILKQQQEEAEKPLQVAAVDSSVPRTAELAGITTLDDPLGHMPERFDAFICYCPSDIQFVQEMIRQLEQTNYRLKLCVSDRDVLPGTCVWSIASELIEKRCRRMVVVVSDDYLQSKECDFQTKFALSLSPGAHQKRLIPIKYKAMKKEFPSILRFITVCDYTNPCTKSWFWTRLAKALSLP
# Target sequence (Q9NR96 whole entry, looked up): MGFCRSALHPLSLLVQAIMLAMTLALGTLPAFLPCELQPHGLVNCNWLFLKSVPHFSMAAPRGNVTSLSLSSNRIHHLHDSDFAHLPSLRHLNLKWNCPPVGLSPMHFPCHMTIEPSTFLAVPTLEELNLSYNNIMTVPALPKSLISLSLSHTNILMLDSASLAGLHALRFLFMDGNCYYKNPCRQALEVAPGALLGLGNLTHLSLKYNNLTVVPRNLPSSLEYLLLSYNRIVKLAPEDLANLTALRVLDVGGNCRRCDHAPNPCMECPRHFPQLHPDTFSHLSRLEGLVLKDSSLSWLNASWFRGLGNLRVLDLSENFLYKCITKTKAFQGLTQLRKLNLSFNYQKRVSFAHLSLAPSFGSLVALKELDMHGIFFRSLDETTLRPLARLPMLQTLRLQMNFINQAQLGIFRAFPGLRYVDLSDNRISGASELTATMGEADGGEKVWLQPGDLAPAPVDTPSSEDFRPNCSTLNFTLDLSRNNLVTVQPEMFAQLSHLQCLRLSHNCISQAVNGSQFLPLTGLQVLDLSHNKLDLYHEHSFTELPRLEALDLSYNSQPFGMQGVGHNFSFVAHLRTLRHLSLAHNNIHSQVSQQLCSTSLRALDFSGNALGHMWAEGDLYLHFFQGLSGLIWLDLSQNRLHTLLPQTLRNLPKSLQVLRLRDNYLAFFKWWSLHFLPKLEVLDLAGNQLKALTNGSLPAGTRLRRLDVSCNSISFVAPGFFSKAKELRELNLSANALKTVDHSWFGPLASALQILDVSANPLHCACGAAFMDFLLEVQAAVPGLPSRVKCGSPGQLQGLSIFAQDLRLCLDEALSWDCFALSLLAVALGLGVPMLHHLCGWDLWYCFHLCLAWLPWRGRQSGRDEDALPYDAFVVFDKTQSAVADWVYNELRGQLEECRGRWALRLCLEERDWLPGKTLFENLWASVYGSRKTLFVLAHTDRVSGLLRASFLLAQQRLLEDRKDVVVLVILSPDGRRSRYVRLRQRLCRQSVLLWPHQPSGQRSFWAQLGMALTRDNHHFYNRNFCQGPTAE
# NOD2 RIPK2 PPI = NOD2-RIPK2 protein interaction inhibition | 360,000 compounds, 0.38% hits | inhibition, % at 4.98 µM | AID 624267 | CHO BLA complementation NOD2-RIPK2, CCF4 ratio; in the data active means inhibition above about 21%;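 further: 0% = vehicle only and 100% = reference blocker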
# Starred values were filed as active, the others as inactive; . = not tested or not shown; + = active, no number; ! = a repeat was not active.
SMILES,Rtt109 Vps75,TLR4 MyD88 comp,HTR2A ag,LANA-H2B inh,TLR9-MyD88 inh,NOD2 RIPK2 PPI
COc1ccc([C@H]2N[C@]3(CCCN(Cc4ccc(C(F)(F)F)cc4)C3=O)[C@H]3C(=O)N(Cc4ccccc4)C(=O)[C@@H]23)cc1,.,.,4.8,.,-4.3,-7.6
Cc1ccc(OCC(=O)NCc2n[nH]c(=O)c3ccccc23)cc1,-1.0,.,-3.0,-0.2,1.4,5.3
O=C(Nc1ccc(S(=O)(=O)Nc2cnc3ccccc3n2)cc1)c1ccc(Cl)cc1Cl,.,.,-1.3,1.9,.,-0.3
Cc1coc2c(C)c3oc(=O)c(CCC(=O)N4C[C@H]5C[C@@H](C4)c4cccc(=O)n4C5)c(C)c3cc12,6.1,.,0.7,-5.6,-15.2,-6.2
COc1ccc(-n2nnnc2C(CCc2ccccc2)N2CCN(C/C=C/c3ccccc3)CC2)cc1 (stereo unspecified),.,.,-1.8,.,.,-2.1
CCC/C(=N/NC(=O)c1cccc(Cl)c1)c1ccccc1,3.0,6.3,0.9,14.0*,-3.4,-2.1
CN1CCc2c(sc(/N=C/c3c[nH]c4ccccc34)c2C#N)C1,.,.,0.1,38.3*,.,-6.2
Cc1ccc2c(c1)/C(=N/OS(=O)(=O)c1ccccc1)CCS2,28.7,4.8,-5.7,-0.7,-0.3,-6.6
CCCCn1c(N)c(N(CC(C)C)C(=O)CN2C(=O)NC3(CCC(C(C)(C)CC)CC3)C2=O)c(=O)[nH]c1=O (stereo unspecified),0.8,.,-4.2,.,-5.0,-9.4
O=C1/C(=C/c2ccc(N3CCOCC3)o2)SC(=Nc2ccccc2)N1CCc1c[nH]c2ccccc12,-0.3,13.5,-8.1,-8.7,14.4,47.4*
O=C(NCCNc1ccc(Cl)cc1[N+](=O)[O-])c1cccnc1,25.1,2.2,-3.3,11.9*,-0.1,-11.8
O=C(COC(=O)c1ccc(F)cc1F)Nc1ccc(Cl)cn1,6.2,.,4.6,24.5*,4.8,-4.9
CCOc1ccccc1OCC(=O)O,12.4,0.0,3.8,-5.7,-3.3,-4.5
CC1(C)C(C#N)=C(N)OC2=C1C(=O)CCC2,3.7,-9.2,1.8,18.4*,3.4,-1.1
CC(C)c1cc(C(=O)Nc2cc(Cl)ccc2O)no1,-6.4,12.9,3.6,12.6*,0.9,-4.6
COC(=O)C[C@@H]1CC[C@@H](NS(=O)(=O)c2ccc(OC)cc2)[C@@H](CO)O1,.,.,0.4,.,.,-5.1
O=C(Nc1ccccc1C(=O)N1CCCC1)c1ccc(Cl)cc1Cl,0.7,.,-0.9,18.3*,-3.1,4.7
COc1ccc(Br)cc1CN(C)C(C)C(=O)Nc1cccc(C(C)=O)c1 (stereo unspecified),52.7*,-9.9,-1.8,-1.6,-3.6,-1.2
COc1cc2c(cc1OC)C(c1cccc(C)c1)CC(=O)N2 (stereo unspecified),.,5.2,-5.1,47.4*,-2.0,-6.7
CCc1oc2ccccc2c1C(=O)c1cc(Br)c(O)c(Br)c1,8.4,-6.0,2.0,22.0*!,2.0,7.4
O=C(N/N=C/c1sc2ccccc2c1O)c1ccccc1,18.8,-8.3,-6.1,-6.9,7.1,8.1
CC(=O)c1ccc(NC(=O)N2C3CCC2CC(O)(c2cccnc2)C3)cc1 (stereo unspecified),-3.7,5.0,2.7,124.2*,5.0,5.3
Cc1ccc(S(=O)(=O)N2CCN(C(=O)CC(C)n3cncn3)CC2)cc1C (stereo unspecified),1.8,.,-1.0,25.2*,3.0,-2.1
CN(C)S(=O)(=O)c1cc(NC(=O)C2=COCCO2)ccc1Cl,-2.0,.,3.0,1.8,-6.4,6.6
CCOC(=O)C1(Cc2cccc(Cl)c2)CCCN(C(=O)c2ccnn2C)C1 (stereo unspecified),1.5,.,3.7,-1.0,-4.5,0.9
C#C[C@]1(O)CCC2C3CCC4=Cc5oncc5CC4(C)C3CCC21C (stereo partly specified),14.0,.,4.3,13.1*,9.5,-15.2
COc1cc(NC(=O)COc2cc3oc(=O)cc(C)c3cc2Cl)cc(OC)c1OC,-11.4,.,2.2,14.6*,0.4,-2.5
Cc1ccc(S(=O)(=O)ON=C2CCN(S(=O)(=O)c3ccccc3)CC2)cc1,-17.5,1.3,-1.9,2.1,1.5,2.2
